The panel holds about 83,000 compounds, 20% with a hit somewhere; the sample as a whole holds those more often.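 A percent growth of 40 corresponds to 60% growth inhibition; 0 means no net growth; -100 means all cells died. Active threshold: below 10.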 Unmarked numbers belong to inactive results. Active and inactive are the calls of the source.

Test systems include HCT-15 colon; HT29 colon; SNB-75 CNS; SNB-19 CNS; U251 CNS; PC-3 prostate; SK-MEL-5 melanoma; UACC-62 melanoma; LOX IMVI melanoma; SK-MEL-28 melanoma; SK-MEL-2 melanoma; EKVX NSCLC; UO-31 renal; TK-10 renal; ACHN renal; CAKI-1 renal; CCRF-CEM leukemia; MOLT-4 leukemia; A498 renal; SN12C renal.
Holding throughout (test): NCI-60 one-dose screen, 48 h (100 = growth as untreated, 0 = no growth, -100 = all killed)
What all share (conditions): 10 µM unless noted

On to `CN1c2ccccc2C(C)(C)C12C=Cc1cc(O)ccc1O2` (stereo not drawn), for which the growth is 43.1% in the assay on HCT-15 colon; 55.9% in the assay on HT29 colon; 43.1% in the assay on SNB-75 CNS; 61.1% in the assay on SNB-19 CNS; 52.9% in the assay with U251 CNS; 37.8% in the assay on PC-3 prostate. The growth was 43.2% in the assay on SK-MEL-5 melanoma; 30.2% in the assay on UACC-62 melanoma; 47.2% in the assay with LOX IMVI melanoma; 64.5% with SK-MEL-28 melanoma; 57.5% with SK-MEL-2 melanoma; 105% in the assay with EKVX NSCLC. Besides, the growth in the assay on UO-31 renal was 60.6%; with TK-10 renal, 80.7%; with ACHN renal, 73.3%; in the assay with CAKI-1 renal, 65.9%; with CCRF-CEM leukemia, -16.8% (active); with MOLT-4 leukemia, -17.6% (active).
As to `O=Nc1ccccc1N=O`, the growth was 51.4% in the assay with HCT-15 colon; 81.6% in the assay with HT29 colon; 46.6% with SNB-75 CNS; 88.6% in the assay on SNB-19 CNS; 78.3% with U251 CNS; 83.9% in the assay on PC-3 prostate. Moreover, the growth with SK-MEL-5 melanoma is 87.2%; with UACC-62 melanoma it was 71.2%; with SK-MEL-28 melanoma, 92.9%; in the assay with SK-MEL-2 melanoma, 90.2%; in the assay on EKVX NSCLC, 88.7%; in the assay with UO-31 renal, 64%. The growth with TK-10 renal is 115%; in the assay on ACHN renal it was 84.5%; in the assay with CAKI-1 renal it was 81.1%; in the assay on A498 renal, 110%; with CCRF-CEM leukemia it was 97.5%; with MOLT-4 leukemia it was 99.9%.
On to `O=C1N[C@H]2[C@H](CS[C@H]2CCCCC(=O)N(CCP(c2ccccc2)c2ccccc2)CCP(c2ccccc2)c2ccccc2)N1`, for which the growth in the assay with HCT-15 colon was 78.6%; with HT29 colon, 59.3%; with SNB-75 CNS, 104%; with SNB-19 CNS it was 75.7%; in the assay with U251 CNS, 50.8%; in the assay with PC-3 prostate, 71.7%. The growth in the assay on SK-MEL-5 melanoma was 87.8%; in the assay with UACC-62 melanoma it was 88.3%; in the assay on LOX IMVI melanoma, 76%; in the assay on SK-MEL-2 melanoma, 81.3%; with EKVX NSCLC, 75.3%; in the assay on UO-31 renal, 77.3%. Also, the growth in the assay with TK-10 renal was 97.4%; with ACHN renal it was 95.7%; in the assay with CAKI-1 renal, 99.2%; in the assay on CCRF-CEM leukemia, 62.7%; in the assay with MOLT-4 leukemia it was 82.8%.
`C[N+](C)=c1ccc2nc3c(cc(NCCCNc4cc5oc6cc(=[N+](C)C)ccc-6nc5c5ccccc45)c4ccccc43)oc-2c1`: the growth was -29.2% (active) in the assay on HCT-15 colon; -32.5% (active) in the assay on HT29 colon; 39.6% in the assay with SNB-75 CNS; -24.6% (active) with SNB-19 CNS; -20.1% (active) with U251 CNS; 6.83% (active) with PC-3 prostate. The growth in the assay with SK-MEL-5 melanoma was -96.3% (active); with UACC-62 melanoma, 43.3%; in the assay on SK-MEL-28 melanoma, 64.8%; with SK-MEL-2 melanoma, 90.4%; with EKVX NSCLC it was 45.6%; with UO-31 renal, 45.1%. Further, the growth with TK-10 renal was 115%; with ACHN renal it was 25.3%; with CAKI-1 renal, 53.8%; in the assay on A498 renal it was 109%; with CCRF-CEM leukemia, 11.3%; with MOLT-4 leukemia, 5.25% (active).
Consider `CCCCCCCCCCCCCCCCOP(=O)([O-])OCC[N+](C)(C)C`, for which the growth in the assay with HCT-15 colon was 1.44% (active); with HT29 colon, -14% (active); in the assay with SNB-75 CNS, 44.2%; in the assay on SNB-19 CNS it was -13.3% (active); in the assay with U251 CNS it was 8.3% (active); in the assay with PC-3 prostate, -22.1% (active). For the same compound, the growth was 37.6% with UACC-62 melanoma; 27.8% with LOX IMVI melanoma; 98.3% in the assay with SK-MEL-28 melanoma; 56.8% in the assay on SK-MEL-2 melanoma; 46.9% with EKVX NSCLC; 34.2% in the assay with SN12C renal. Also, the growth in the assay with UO-31 renal is 19.3%; in the assay with TK-10 renal, -70.3% (active); in the assay with ACHN renal, 36.4%; with CAKI-1 renal, 16.5%; in the assay on A498 renal, 3.51% (active); in the assay on CCRF-CEM leukemia, 1.24% (active). Moreover, the growth in the assay with MOLT-4 leukemia was -19.9% (active).
Take `CCOC(=O)/C(=C\c1ccc(-c2ccccc2)cc1)C(C)=O`: the growth is 94.5% in the assay with HCT-15 colon; 104% in the assay on HT29 colon; 88% in the assay on SNB-75 CNS; 99.9% in the assay with SNB-19 CNS; 103% in the assay on U251 CNS; 107% in the assay on PC-3 prostate. Further, the growth in the assay on UACC-62 melanoma was 94.6%; in the assay with LOX IMVI melanoma, 98.4%; in the assay with SK-MEL-28 melanoma, 99.1%; in the assay on SK-MEL-2 melanoma, 104%; in the assay with EKVX NSCLC, 99.2%; in the assay on SN12C renal, 89.9%. Besides, the growth with UO-31 renal is 82.7%; in the assay on TK-10 renal, 86.1%; in the assay with ACHN renal, 104%; with CAKI-1 renal, 98.7%; with CCRF-CEM leukemia it was 107%.
As for `COc1ccc(N=N/N=c2\sc3cc(OC)ccc3n2C)cc1`, the growth in the assay with HCT-15 colon was 98.9%; with HT29 colon, 78.9%; in the assay on SNB-75 CNS, 101%; in the assay with SNB-19 CNS, 98%; with U251 CNS, 77.7%; in the assay with PC-3 prostate, 77.9%. For the same compound, the growth in the assay with SK-MEL-5 melanoma is 84.6%; in the assay on UACC-62 melanoma, 83.1%; in the assay on SK-MEL-2 melanoma, 83.8%; with EKVX NSCLC, 74.8%; in the assay with SN12C renal, 89%; in the assay with UO-31 renal it was 82.7%. Moreover, the growth is 106% in the assay with TK-10 renal; 97.4% in the assay with ACHN renal; 96.8% in the assay with CAKI-1 renal; 97% in the assay with A498 renal; 93.5% in the assay with CCRF-CEM leukemia; 92.1% in the assay with MOLT-4 leukemia.
As to `CN=C(N)N/N=C(\C)c1ccc2c(c1)Cc1cc(/C(C)=N/NC(N)=NC)ccc1-2`, the growth with HCT-15 colon was 2.4% (active); with HT29 colon, -49.7% (active); with SNB-75 CNS it was -46.5% (active); in the assay with SNB-19 CNS it was -43.6% (active); in the assay on U251 CNS, -78.9% (active); in the assay with PC-3 prostate, 15.9%. For the same compound, the growth is -78.3% (active) in the assay on UACC-62 melanoma; -49.3% (active) with LOX IMVI melanoma; -64.7% (active) in the assay with SK-MEL-28 melanoma; -60.6% (active) with SK-MEL-2 melanoma; 6.23% (active) in the assay with EKVX NSCLC; 6.24% (active) in the assay with UO-31 renal. Further, the growth with TK-10 renal was -4.01% (active); in the assay on ACHN renal, -49.9% (active); in the assay on CAKI-1 renal, 23.4%; in the assay with A498 renal, -32.7% (active); in the assay on CCRF-CEM leukemia, -3.32% (active); with MOLT-4 leukemia, -10.8% (active).
